# Measured values published in PubChem BioAssay AID1985 (Southern Research Specialized Biocontainment Screening …, 2009).
# The campaign covered roughly 2,300 compounds. About 1,000 (43%) were called active. No rule for the calls is given here. The set was probably picked from earlier hits. This is one part of the list. Potency and affinity values are given separately.
# Assay: PhoP regulon inhibitor project modified counter assay, GFP fluorescence readout, dose response (AID 1985)
# Details: S. Typhi, 4 h; series mostly up to 150 µM; inhibition: at the top concentration
row,Structure (SMILES),inhibition
1,O=C(OCc1nc2ccccc2s1)c1ccco1,-20.7% (inactive)
2,O=C(O)CC/C(=C\c1ccccc1[N+](=O)[O-])c1nc2ccccc2s1,-10.3% (inactive)
3,O=C1CCCC(=O)N1c1ccc(N2CCOCC2)c([N+](=O)[O-])c1,8.04% (inactive)
4,CCn1cc(C(=O)NCCc2ccccc2)c(=O)c2cc(F)c(N3CCN(C)CC3)cc21,27.2% (inactive)
5,CN(C)CCN1C(=O)C(O)=C(C(=O)c2cc3ccccc3o2)C1c1ccccn1 (stereo not given),-2.92% (inactive)
6,O=C(Cn1nc(Cc2ccncc2)c2ccccc2c1=O)Nc1cccnc1Cl,-17.7% (inactive)
7,COc1ccc(N(CCCN2C(=O)c3cccc4cccc(c34)C2=O)C(=O)c2cccnc2)cc1,-14.9% (inactive)
8,O=C(c1ccco1)N1CCCN(Cc2nc(-c3ccc4c(c3)OCO4)no2)CC1,4.01% (inactive)
9,O=C(NCc1ccc2c(c1)OCO2)c1ccc2c(c1)C(=O)N(Cc1cccnc1)C2=O,21.3% (inactive)
10,C1CCC(n2nnnc2CN2CCN(C3CCCC3)CC2)CC1,-7.1% (inactive)
11,CCN(CC)CCOC(=O)c1ccc(N/C=C(/C#N)c2nc(-c3ccc(OC)c(OC)c3)cs2)cc1,-34.1% (inactive)
12,Cc1ccc(-n2ncc3c(=O)[nH]cnc32)c(C)c1,-5.17% (inactive)
13,N/C(=N\OC(=O)N1CCOCC1)c1ccccc1,35% (inactive)
14,O=C(Nc1cccc(OCC(=O)N2CCOCC2)c1)c1cccc([N+](=O)[O-])c1,-2.28% (inactive)
15,O=C1c2ccccc2C(=O)C1(CO)c1ccc(OC(F)F)cc1,-10.3% (inactive)
16,Cc1nnc(SCC(=O)Nc2cc(S(=O)(=O)N3CCCC3)ccc2Cl)s1,-10.1% (inactive)
17,COc1ccc(C)cc1S(=O)(=O)N1CCCC(C(=O)NCC2CCCO2)C1 (stereo not given),-6.63% (inactive)
18,COC(=O)C1=C(C(=O)OC)SC(=C2C(=S)C(C)(C)N(C(=O)C3CC3)c3ccccc32)S1,-28.7% (inactive)
19,O=C(NCC1CC1)Nc1cccs1,37.6% (inactive)
20,CC(C)(C)NC(=O)NC(=O)COC(=O)CCC1CCCC1,4.5% (inactive)
21,Cc1c(C(=O)O)oc2c3c(ccc12)OCCO3,29% (inactive)
22,CC(Nc1nc(N2CCCCC2)nc2ccccc12)c1ccccc1 (stereo not given),30.2% (inactive)

row,Structure (SMILES),inhibition
1,c1ccc(CNc2nc(N3CCN(Cc4ccccc4)CC3)nc3ccccc23)cc1,34.2% (inactive)
2,COc1ccc(N2CCN(C(CNC(=O)c3ccc4c(c3)OCO4)c3ccco3)CC2)cc1 (stereo not given),16.9% (inactive)
3,COc1ccc(C(CC(=O)O)NC(=O)C2CCCCC2)cc1 (stereo not given),13% (inactive)
4,CCCOc1ccc(-c2cn3ccccc3n2)cc1,28.7% (inactive)
5,COC(=O)c1ccc(NC(=O)c2ccccc2N(C)S(=O)(=O)c2ccccc2)cc1,5.7% (inactive)
6,Cc1cccc(N2CCN(C(=O)CCN3C(=S)NC(C)(C)CC3C)CC2)c1C (stereo not given),-23.3% (inactive)
7,CC(C)OCCCn1c(=S)[nH]c2cc3c(cc2c1=O)OCO3,5.66% (inactive)
8,O=C(NCc1ccccn1)c1nc(Cn2ccc([N+](=O)[O-])n2)no1,34% (inactive)
9,CC(C)c1ccc(N(C(=O)C(F)(F)F)C(C(=O)NC2CCCCC2)c2ccncc2)cc1 (stereo not given),13.1% (inactive)
10,O=C(CN1CCCC1)Nc1ccc(-c2nc3cc(NC(=O)CN4CCCC4)ccc3o2)cc1,9.55% (inactive)
11,CC(=O)c1c(N2CCN(c3cccc(Cl)c3)CC2)nc(=S)n(-c2ccccc2)c1C,-26.7% (inactive)
12,COc1cccc(NC(=O)CSc2nncn2-c2ccccn2)c1,-8.62% (inactive)
13,COc1ccc(Nc2nc(-c3ccccc3)nc3ccccc23)cc1S(=O)(=O)N1CCOCC1,4.27% (inactive)
14,COc1ccc(OC)c(CCNC(=O)CS(=O)(=O)Cc2nc(-c3ccccc3C)oc2C)c1,0.83% (inactive)
15,COC(=O)c1ccc(Cn2c(O)c(N=NC(N)=S)c3ccccc32)o1,-17.6% (inactive)
16,c1ccc(CSc2ccc(-c3cccs3)nn2)nc1,1.12% (inactive)
17,CCc1nnc(NC(=O)c2ccc(S(C)(=O)=O)cc2)s1,5.26% (inactive)
18,Cc1ccc2[nH]cc(CCNC(=O)c3cccnc3)c2c1,-25.4% (inactive)
19,COc1ccc(-c2csc(N)n2)cc1F,-20.7% (inactive)
20,Cc1cc(C)cc(NC(=O)CSc2nnc(CNC(=O)c3cccs3)o2)c1,-6.33% (inactive)
21,Nc1nc(SCC(=O)N2CCCC2)[nH]c(=O)c1NC(=O)c1cccs1,18.5% (inactive)
22,CC(C)(C)n1nc2c(c1NC(=O)c1cccs1)CS(=O)C2 (stereo not given),-9.23% (inactive)

row,Structure (SMILES),inhibition
1,O=C(Nc1ccc(Cc2ccncc2)cc1)c1cccs1,4.58% (inactive)
2,Cc1ccc(NC(=O)OCc2cccs2)cc1,13.1% (inactive)
3,CCc1ccc2c(c1)CCCN2C(=O)c1ccccc1C(=O)O,-6.15% (inactive)
4,CC1Cc2ccccc2N1S(=O)(=O)c1cccc(C(=O)N2CC(=O)Nc3ccccc32)c1 (stereo not given),-7.55% (inactive)
5,Cc1noc(C)c1CCC(=O)N1CCCC(CCC(=O)NCc2ccc(F)c(F)c2)C1 (stereo not given),-6.11% (inactive)
6,COc1ccc(NS(=O)(=O)c2cc(NC(=O)c3ccc(C)s3)ccc2N2CCOCC2)cc1,17% (inactive)
7,CCCC(=O)c1c(NC)cc(C)oc1=O,-13.9% (inactive)
8,CCOC(=O)C1=C(O)c2ccccc2C(=O)/C1=C\c1ccc(C)cc1,29% (inactive)
9,CCOc1cc(C2NC(=O)N(C)C(C)=C2[N+](=O)[O-])ccc1OC(C)=O (stereo not given),11.2% (inactive)
10,CCc1nc(N)nc(N)c1-c1ccc(Cl)cc1,13.8% (inactive)
11,NCCCCCc1nnc(SCc2ccc(Cl)cc2Cl)o1,3.7% (inactive)
12,CCNc1nc(N)nc(Oc2ccc(OCCOc3ccc(Cl)cc3Cl)nn2)n1,-6.34% (inactive)
13,COc1ccc(C2C(C#N)=C(N)Oc3n[nH]c(C)c32)cc1CSc1ccccn1 (stereo not given),-16% (inactive)
14,COc1ccc(OCC(=O)Nc2ccc3c(c2)nc(CCN2CCC(C)CC2)n3C)cc1,-9.84% (inactive)
15,COc1ccc(CCNC2CCCCC2)cc1,-18.6% (inactive)
16,CCOC(=O)c1cccc(NC(=O)C2CCC(CNc3c(N4CCOCC4)c(=O)c3=O)CC2)c1 (stereo not given),-8.32% (inactive)
17,Cc1ccc(-c2c(C)n([O-])c3c([n+]2=O)CCCC3)o1,-18.5% (inactive)
18,O=C(CSc1ccc(Cl)cc1)c1ccco1,20.1% (inactive)
19,O=C(CCNC(=O)c1ccco1)Nc1cccc(Br)c1,16.5% (inactive)
20,c1ccc2c(c1)OC(CCCN1CCCCC1)c1ccccc1S2 (stereo not given),30.4% (inactive)
21,Cc1cc(Cl)ccc1OCCCC(=O)N1CCCc2ccccc21,-29.3% (inactive)
22,CSc1ccc2c(c1)N(CCC1CCCCN1C)c1ccccc1S2 (stereo not given),5.05% (inactive)

row,Structure (SMILES),inhibition
1,OCCN1CCN(CCCN2c3ccccc3Sc3ccc(C(F)(F)F)cc32)CC1,-10.2% (inactive)
2,c1ccc(-c2nc(NC3CC3)nc(-n3ccnc3)n2)cc1,-12.8% (inactive)
3,COc1ccc(C2C(C(=O)NCc3cccnc3)c3ccccc3C(=O)N2C)cc1OC (stereo not given),3.91% (inactive)
4,N#Cc1nc(Cc2ccccc2)oc1NCCN1CCOCC1,-6.3% (inactive)
5,c1ccc2cc3c(NCCN4CCOCC4)ccnc3cc2c1,19.5% (inactive)
6,COC(=O)c1ccc(CSc2nc3ccccc3c(=O)n2-c2ccc(OC)c(OC)c2)o1,-15% (inactive)
7,Cc1c(/C=N/NC(=O)c2ccc3c(c2)OCO3)cnn1C,25.8% (inactive)
8,COc1ccc(C(=O)O/N=C2\C(=O)N(C)c3ccccc32)cc1,-13.2% (inactive)
9,O=C(Nc1ccc(N2CCOCC2)cc1)C1CCN(S(=O)(=O)c2ccccc2F)CC1,-6.74% (inactive)
10,CCc1cccc2c(C=C(C#N)C#N)cn(CC(=O)N3CCCCCC3)c12,-17.9% (inactive)
11,CC(=O)NCc1ccc(C(=O)CCl)cc1,1.2% (inactive)
12,CCOC(=O)c1ccc(S(=O)(=O)N2CCN(CCC#N)CC2)cc1,-10.8% (inactive)
13,CN(C)[C@@H]1C(=O)C(C(N)=O)=C(O)[C@@]2(O)C(=O)C3=C(O)c4c(O)cccc4[C@@](C)(O)C3[C@H](O)C12 (stereo not given in full),2.33% (inactive)
14,O=C1c2c(O)ccc(O)c2C(=O)c2c(NCCNCCO)ccc(NCCNCCO)c21,38.5% (inactive)
15,C[C@@H](NC(=O)/C(C#N)=C/c1ccc(O)c(O)c1)c1ccccc1,-28.2% (inactive)
16,Cc1nc2cc(C(=O)N3CCC4(CC3)OCCO4)ccc2n1-c1cccc(F)c1,-4.73% (inactive)
17,COC(=O)C1=C(C)N(CC2CC2)C(=O)N[C@H]1c1ccc(Br)cc1,0.52% (inactive)
18,COC(=O)C1=C(C)N(Cc2ccco2)C(=O)N[C@H]1c1ccc(Br)cc1,-13.2% (inactive)
19,COc1ccc2c(C(=O)CN(C)C3CCCCC3)c[nH]c2c1,39.5% (inactive)
20,COc1ccc(CC(=O)N(Cc2cc3cc(OC)ccc3[nH]c2=O)C(C)C)cc1,-10.2% (inactive)
21,COC(=O)NNS(=O)(=O)c1ccc(C)cc1,36.3% (inactive)
22,Cc1cc([N+](=O)[O-])nn1CC(=O)Nc1cccc2nonc12,2.77% (inactive)

row,Structure (SMILES),inhibition
1,N#CCC(=O)N/N=C/c1ccccc1Cl,-14.5% (inactive)
2,Cc1[nH]nc2c1C1(CCC3(CC1)OCCO3)C(C#N)=C(N)O2,6.35% (inactive)
3,NC(=O)COc1c(-c2ccco2)oc2ccccc2c1=O,-8.6% (inactive)
4,O=C(NNC(=O)c1cccs1)c1ccc2ccccc2c1,-18.4% (inactive)
5,COc1ccc(-c2noc(CCC(=O)Nc3cccc(C)c3)n2)cc1,25% (inactive)
6,COc1ccc(-c2nc3ccc(C(=O)NCC(OC)OC)cc3nc2-c2ccc(OC)cc2)cc1,2.72% (inactive)
7,CCOC(=O)c1cccc(NC(=O)c2cccs2)c1,19.6% (inactive)
8,COC(=O)c1ccc(NC(=S)NNC(=O)c2ccccc2)cc1,35.6% (inactive)
9,CCCOc1ccc(C2C(C(=O)c3ccc(C)o3)=C(O)C(=O)N2CCCn2ccnc2)cc1 (stereo not given),4.33% (inactive)
10,Clc1ccc(-c2cc(C3CCNCC3)[nH]n2)c(Cl)c1,-27.2% (inactive)
11,C=CCn1c(C)c(C(C)=O)c(SC)nc1=S,-11.3% (inactive)
12,COc1ccc(CNC(=O)C(c2cccs2)N(C(=O)c2csnn2)C2CC2)cc1 (stereo not given),-9.9% (inactive)
13,COCCN1C(=O)C(=O)/C(=C(/O)c2cccc(OC)c2)C1c1ccncc1 (stereo not given),-8.54% (inactive)
14,CCC1(CC)C(=O)NC(=O)NC1=Nc1cccc(OC)c1,-25.7% (inactive)
15,CCC(=O)c1ccc(OCC(O)CNCCc2ccc(Cl)cc2)cc1 (stereo not given),-30.2% (inactive)
16,Cn1c(=O)cc(SCC(=O)N2CCN(C3CCCCC3)CC2)c2ccccc21,-10.2% (inactive)
17,Cn1c(C(O)c2ccccc2F)nc(Cl)c1Cl (stereo not given),-12.8% (inactive)
18,CSc1ccccc1NC(=O)CN1CCCCC1C (stereo not given),-26.6% (inactive)
19,CNS(=O)(=O)c1cccc(C(=O)OCc2cc(=O)oc3c(C)c(O)ccc23)c1,-1.66% (inactive)
20,O=C(N/N=C/c1ccc(F)c(F)c1)c1cc2c(s1)-c1ccccc1CC2,11.7% (inactive)
21,CC(C)(C)Nc1nc(-c2ccccn2)nc2ccccc12,-0.17% (inactive)
22,CC(C)(C)NC(=O)/C=C/c1ccc(C(F)(F)F)cc1,0.75% (inactive)
